{
  "source": "PubChem BioAssay (NCATS)",
  "note": "Inconclusive results are not listed. A call without a number means that no potency is given here. The source made the active and inactive calls. The call rests on the fitted dose curve; in most records, active means well fitted inhibition curve with a large enough effect; inconclusive means small, poorly fitted or top-dose-only effect; inactive means flat fitted curve, though single readings scatter. Potency means the concentration at half of the fitted maximal effect.",
  "data": [
    {"tested_on": "CP268", "assay": "qHTS profiling for inhibitors of Plasmodium falciparum proliferation (AID 504749); further: nearly all actives have a fitted effect of over 60% in size", "conditions": "P. falciparum in erythrocytes, SYBR Green DNA, 72 h; series mostly up to 28.7 µM", "outline": "(§1)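 Readout was DNA-dye fluorescence from lysed cultures, ex 485/em 535 nm. Parasitized red cells had grown 72 h with compound; data scaled between 0.29 uM artemisinin and DMSO wells and corrected using vehicle-only plates.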", "values": [
      {"smiles": "Cc1cc(=O)oc2cc(O)ccc12", "Potency": "inactive"},
      {"smiles": "Clc1ccc(C(Cn2ccnc2)OCc2ccsc2Cl)c(Cl)c1", "note": "(stereo unspecified)", "Potency": "12 µM (active)"},
      {"smiles": "CNC[C@@H](O)[C@@H](O)[C@H](O)[C@H](O)CO", "Potency": "inactive"},
      {"smiles": "CCCCCCCCCCCCCCCCCCCCCCO", "Potency": "inactive"},
      {"smiles": "O=C(NCCO[N+](=O)[O-])c1cccnc1", "Potency": "inactive"},
      {"smiles": "CN(c1nccc(=O)[nH]1)C1CCN(c2nc3ccccc3n2Cc2ccc(F)cc2)CC1", "Potency": "inactive"},
      {"smiles": "O=C1CCc2ccc(OCCCCN3CCN(c4cccc(Cl)c4Cl)CC3)cc2N1", "Potency": "inactive"},
      {"smiles": "COc1ccc2cc([C@H](C)C(=O)O)ccc2c1", "Potency": "inactive"}
    ]},
    {"tested_on": "CP269", "assay": "qHTS profiling for inhibitors of Plasmodium falciparum proliferation (AID 504749); further: nearly all actives have a fitted effect of over 60% in size", "conditions": "P. falciparum in erythrocytes, SYBR Green DNA, 72 h; series mostly up to 28.7 µM", "outline": "as §1", "values": [
      {"smiles": "CCN(CCO)CCCC(C)Nc1ccnc2cc(Cl)ccc12", "note": "(stereo unspecified)", "Potency": "inactive"},
      {"smiles": "Cc1nc2n(c(=O)c1CCN1CCC(c3noc4cc(F)ccc34)CC1)CCCC2", "Potency": "inactive"},
      {"smiles": "C=C(c1ccc(C(=O)O)cc1)c1cc2c(cc1C)C(C)(C)CCC2(C)C", "Potency": "inactive"},
      {"smiles": "Cc1cccc(C)c1OCC(=O)N[C@@H](Cc1ccccc1)[C@@H](O)C[C@H](Cc1ccccc1)NC(=O)[C@H](C(C)C)N1CCCNC1=O", "Potency": "6.75 µM (active)"},
      {"smiles": "CC(C)c1ccc2oc3nc(N)c(C(=O)O)cc3c(=O)c2c1", "Potency": "inactive"},
      {"smiles": "CCCCC(CC)COC(=O)C(C#N)=C(c1ccccc1)c1ccccc1", "note": "(stereo unspecified)", "Potency": "inactive"},
      {"smiles": "COc1ccc(C2(C#N)CCC(C(=O)O)CC2)cc1OC1CCCC1", "note": "(stereo unspecified)", "Potency": "inactive"},
      {"smiles": "Cc1ccc(NC(=O)c2ccc(CN3CCN(C)CC3)cc2)cc1Nc1nccc(-c2cccnc2)n1", "Potency": "15.1 µM (active)"},
      {"smiles": "Cc1cc(=O)oc2cc(O)ccc12", "Potency": "inactive"},
      {"smiles": "Clc1ccc(C(Cn2ccnc2)OCc2ccsc2Cl)c(Cl)c1", "note": "(stereo unspecified)", "Potency": "6.75 µM (active)"},
      {"smiles": "CNC[C@@H](O)[C@@H](O)[C@H](O)[C@H](O)CO", "Potency": "inactive"},
      {"smiles": "Cc1cc(C2CCCCC2)n(O)c(=O)c1", "Potency": "5.73 µM (active)"},
      {"smiles": "CCCCCCCCCCCCCCCCCCCCCCO", "Potency": "inactive"},
      {"smiles": "O=C(NCCO[N+](=O)[O-])c1cccnc1", "Potency": "inactive"},
      {"smiles": "O=C1CCc2ccc(OCCCCN3CCN(c4cccc(Cl)c4Cl)CC3)cc2N1", "Potency": "inactive"},
      {"smiles": "COc1ccc2cc([C@H](C)C(=O)O)ccc2c1", "Potency": "inactive"},
      {"smiles": "Cc1cc(=O)c2c(O)c3c(O)cc(=O)c4c3c3c(cc(O)c1c23)C(C)(C)C=4O", "Potency": "2.69 µM (active)"}
    ]},
    {"tested_on": "CP286", "assay": "qHTS profiling for inhibitors of Plasmodium falciparum proliferation (AID 504749); further: nearly all actives have a fitted effect of over 60% in size", "conditions": "P. falciparum in erythrocytes, SYBR Green DNA, 72 h; series mostly up to 28.7 µM", "outline": "as §1", "values": [
      {"smiles": "Cc1cccc(C)c1OCC(=O)N[C@@H](Cc1ccccc1)[C@@H](O)C[C@H](Cc1ccccc1)NC(=O)[C@H](C(C)C)N1CCCNC1=O", "Potency": "7.08 µM (active)"},
      {"smiles": "CC(C)c1ccc2oc3nc(N)c(C(=O)O)cc3c(=O)c2c1", "Potency": "inactive"},
      {"smiles": "O=C(OC1C[C@H]2CC[C@@H](C1)[N+]21CCCC1)C(O)(c1ccccc1)c1ccccc1", "note": "(stereo partly specified)", "Potency": "3.98 µM (active)"},
      {"smiles": "COc1ccc(C2(C#N)CCC(C(=O)O)CC2)cc1OC1CCCC1", "note": "(stereo unspecified)", "Potency": "inactive"},
      {"smiles": "Cc1ccc(NC(=O)c2ccc(CN3CCN(C)CC3)cc2)cc1Nc1nccc(-c2cccnc2)n1", "Potency": "11.2 µM (active)"},
      {"smiles": "COCCCOc1ccnc(CS(=O)c2nc3ccccc3[nH]2)c1C", "note": "(stereo unspecified)", "Potency": "inactive"},
      {"smiles": "Clc1ccc(C(Cn2ccnc2)OCc2ccsc2Cl)c(Cl)c1", "note": "(stereo unspecified)", "Potency": "7.08 µM (active)"},
      {"smiles": "N=C(N)c1ccc2cc(OC(=O)c3ccc(N=C(N)N)cc3)ccc2c1", "Potency": "4.47 µM (active)"},
      {"smiles": "CNC[C@@H](O)[C@@H](O)[C@H](O)[C@H](O)CO", "Potency": "inactive"},
      {"smiles": "CCCCCCCCCCCCCCCCCCCCCCO", "Potency": "inactive"},
      {"smiles": "O=C(NCCO[N+](=O)[O-])c1cccnc1", "Potency": "inactive"},
      {"smiles": "CN(c1nccc(=O)[nH]1)C1CCN(c2nc3ccccc3n2Cc2ccc(F)cc2)CC1", "Potency": "inactive"},
      {"smiles": "CCCCCCCCOc1ccccc1C(=O)Nc1ccc(C(=O)OCC[N+](C)(CC)CC)cc1", "Potency": "6.31 µM (active)"},
      {"smiles": "CC[C@]1(O)C[C@H]2CN(CCc3c([nH]c4ccccc34)[C@@](C(=O)OC)(c3cc4c(cc3OC)N(C=O)[C@H]3[C@@](O)(C(=O)OC)[C@H](OC(C)=O)[C@]5(CC)C=CCN6CC[C@]43[C@@H]65)C2)C1", "Potency": "0.0708 µM (active)"},
      {"smiles": "Cc1cc(=O)c2c(O)c3c(O)cc(=O)c4c3c3c(cc(O)c1c23)C(C)(C)C=4O", "Potency": "1.58 µM (active)"},
      {"smiles": "Nc1nc(Cl)nc2c1ncn2[C@H]1C[C@H](O)[C@@H](CO)O1", "Potency": "inactive"}
    ]}
  ]
}
